# Compound activity: PubChem BioAssay, National Center for Advancing Translational Sciences (NCATS)
# In the library only some 9.2% were active in any assay of this set; here they are far more common.
# Rab9 promoter act: activators of Rab9 promoter. Huh7 Rab9 promoter-luciferase reporter, luminescence, 24 h. Potency, µM (series often up to 9.22 µM), for the others: at the highest dose activation, negative = inhibition, usual class: activators. 320,000 compounds, 2.8% hits; also: % of control where 0% means no effect; nearly all actives have a fitted effect of over 60% in size
#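 Cell-based reporter: Huh7 stable for Rab9 promoter-driven luciferase, plated in reduced-serum medium with 10% FBS at 1500 cells/well, compound-treated 24 h at 37 °C, luminescence read after 10 min reagent.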
# ELG1 genotox: inducers of genotoxicity in HEK293T ELG1-luciferase cells; HEK293T ELG1-luciferase reporter, luminescence, 16 h; 330,000 compounds, 1.3% hits; AID 504466; Potency, µM (top dose mostly 46 µM), without a hit: top-dose activity change, positive = activation, most hits filed as activators; also: % of control where 0% means no effect; nearly all actives have a fitted effect of over 60% in size
#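 Reporter readout depends on ELG1 protein level, which increases with genetic stress. After 16 hr compound exposure at 37 °C, luciferase activity was quantified using ONE-Glo.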
# NPC1 promoter act: NPC1 promoter activation; Huh7 NPC1 promoter luciferase reporter, 24 h; Potency, µM (top dose mostly 9.22 µM), inactives show at the top dose activation, hits mostly activators; 320,000 compounds, 2.4% hits; also: % of control where 0% means no effect; nearly all actives have a fitted effect of over 60% in size
#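 In 1536-well qHTS, Huh7 cells harboring an NPC1 promoter–luciferase construct received compound for 24 h; activation was quantified by luminescence following luciferase reagent addition.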
# ELG1 DNA repair: inhibitors of ELG1-dependent DNA repair in HEK293T cells; HEK293T ELG1-luciferase reporter, luminescence, 16 h; DNA damage induced by 5-fluorouridine; Potency, µM (top dose mostly 46.1 µM), for the others: top-dose activity change, negative = inhibition, usual class: inhibitors; AID 504467; 330,000 compounds, 2.3% hits; also: % is scaled to controls: 0 for no effect and ±100 for the full control effect; nearly all actives have a fitted effect of over 55% in size
#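 HEK293T cells expressing luciferase-tagged ELG1 (2,000/well) received 5-Fluorouridine plus compound or DMSO for 16 hr at 37 °C. Luciferase was read by ONE-Glo luminescence after 30 min at room temperature.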
# SMN2 splice up: SMN2 splice variant enhancement; HEK293 SMN2-luciferase splicing reporter, luminescence, 30-36 h; Potency, µM (highest dose often 46.1 µM), for inactives: at the top dose activity change, positive = activation, most hits filed as activators; 210,000 compounds, 2.8% hits; also: % of control where 0% means no effect; nearly all actives have a fitted effect of over 55% in size
#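 HEK293 cells carry an SMN2 minigene-luciferase reporter in which exon 7 inclusion puts luciferase in frame. Cells were seeded at 2000 cells/well, attached for 10-12 hours, then exposed to compounds for 30-36 hours at 37C before ONE-Glo luminescence.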
# FLuc counter: inhibits or activates purified firefly luciferase, miR-21 counter-screen; P08659; purified FLuc, Km substrates, luminescence inhibition; Potency, µM (top dose mostly 57.5 µM), inactives show at the top dose activity change, negative = inhibition, actives largely listed as inhibitors; 360,000 compounds, 6.9% hits; AID 588342;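 also: plate controls were vehicle for no effect and reference inhibitor for full effect; nearly all actives have a fitted effect of over 55% in size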
# Target sequence (P08659 whole entry, looked up): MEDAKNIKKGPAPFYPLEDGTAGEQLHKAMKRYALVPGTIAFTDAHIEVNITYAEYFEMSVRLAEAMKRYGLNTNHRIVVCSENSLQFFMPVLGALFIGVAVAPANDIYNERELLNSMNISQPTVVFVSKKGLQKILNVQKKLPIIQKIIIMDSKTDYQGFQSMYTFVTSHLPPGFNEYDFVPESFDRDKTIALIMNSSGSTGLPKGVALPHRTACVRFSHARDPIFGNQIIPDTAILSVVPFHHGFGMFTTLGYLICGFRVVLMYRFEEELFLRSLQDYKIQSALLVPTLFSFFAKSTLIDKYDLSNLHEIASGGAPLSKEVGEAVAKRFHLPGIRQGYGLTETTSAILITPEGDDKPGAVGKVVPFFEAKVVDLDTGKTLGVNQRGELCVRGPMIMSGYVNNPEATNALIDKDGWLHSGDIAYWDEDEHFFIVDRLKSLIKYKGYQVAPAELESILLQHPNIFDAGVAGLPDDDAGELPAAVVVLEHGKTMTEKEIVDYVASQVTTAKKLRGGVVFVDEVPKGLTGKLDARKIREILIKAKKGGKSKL
#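 Purified P. pyralis luciferase, 10 nM final, with Km-level 10 uM D-luciferin and 10 uM ATP in 50 mM Tris acetate pH 7.5, 10 mM Mg acetate, 0.01% Tween-20, 0.05% BSA; 6-point qHTS titration about 60 µM downward; luminescence read.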
# * hit, by the source's call; ? = inconclusive; nt = no result given; [ ] = another dose, or the depositor's remark. Calls follow the shape of the dose curve; as a rule, active = well fitted curve in the direction sought with a large enough effect; inconclusive = small, poorly fitted or top-dose-only effect, or another doubt; inactive = no such curve, though single readings can be large; an effect the other way counts as inactive or inconclusive. Potency is read from the fitted curve at half-maximal effect.
SMILES,Rab9 promoter act,ELG1 genotox,NPC1 promoter act,ELG1 DNA repair,SMN2 splice up,FLuc counter
CN(C(=O)C1CCC(=O)N(Cc2cccc(F)c2)C1)C1CCCCC1 (stereo not given),2.5µM*,?,3.2µM*,?,nt,17µM*
C/C(=N\Nc1nc2c(s1)CCCC2)c1ccc(Cl)cc1,19%,?,-2%,?,-22%,19µM*
NS(=O)(=O)c1ccc(NC(=O)CSc2nc(Nc3ccccc3)nc(N3CCOCC3)n2)cc1,-2%,-1%,-1%,?,nt,-3%
Cc1ccsc1/C=N\NC(=O)c1cc(C(C)(C)C)[nH]n1,2.8µM*,?,2.8µM*,?,11µM*,12µM*
CCOCCc1nn2c(=O)cc(COC(=O)CNC(=O)c3ccc(F)cc3)nc2s1,nt,nt,nt,nt,nt,-2%
CC1(C)Cc2c(c(N3CCOCC3)nc3sc4c(NN)ncnc4c23)CS1,-15%,-13%,-9%,?,-61%,1%
O=C(Nc1ccc(NC(=O)c2ccco2)cc1)c1ccc2c(c1)OCCO2,-17%,?,-5%,?,7%,?
Cc1cc(C(=O)COC(=O)c2ccc(O)cc2O)c(C)n1C(C)C,3.5µM*,12%,3.5µM*,-19%,nt,4.8µM*
CCc1ccc(-n2c(=O)c3c4c(sc3n(Cc3ccccc3C#N)c2=O)CCCC4)cc1,nt,nt,nt,nt,8%,5%
Cc1ccc(C(=O)COC(=O)c2cccc([N+](=O)[O-])c2)s1,7%,10%,11%,?,nt,4.8µM*
O=C1NC[C@@H](c2ccccc2)OC(=O)[C@H](Cc2ccc(F)cc2)C/C=C\C[C@H]1CC(=O)N(CCO)Cc1ccccc1,nt,-3%,nt,21µM*,nt,nt
CCCCC(=O)OCC(=O)c1[nH]c(C)c(C(C)=O)c1C,-3%,-3%,0%,8%,6%,11µM*
O=C(N/N=C/c1cccc(F)c1)c1cc(-c2ccco2)nc2ccccc12,6%,8%,1%,?,?,0.54µM*
Cc1nn(-c2ccc(N3CCCCC3)nn2)c(C)c1CCC(=O)Nc1cc(F)ccc1F,?,3%,?,0%,nt,4.8µM*
Cc1ccnc(NC(=O)CCC(=O)N(CC(=O)NCc2ccccc2)Cc2cccs2)c1,-2%,0%,2%,24%,8%,-4%
c1ccc2c(c1)nnn2CN1CCOCC1,nt,nt,nt,nt,-26%[9.22 µM],nt
Cn1cc(-c2cc3n(n2)CCC(=O)N3CC(=O)O)c2ccccc21,nt,nt,nt,nt,2%,-15%
CN(c1ccccc1)S(=O)(=O)c1cccc(NC(=O)c2cccc(C#N)c2)c1,-9%,-2%,-6%,?,nt,6%
CNC[C@H]1Oc2ccc(NC(=O)C3CCCCC3)cc2CC(=O)N([C@H](C)CO)C[C@@H]1C,nt,5%,nt,?,nt,nt
COC(=O)c1ccc(COc2ccc3ccc(=O)oc3c2)o1,19%,11%,14%,?,nt,-19%
CC1CCCN(C(=O)COC(=O)Cc2c(F)cccc2Cl)C1 (stereo not given),?,?,?,?,nt,17µM*
CN(C)/C=C(\C#N)C(=O)Nc1ccc(F)c(Cl)c1,3.2µM*,?,3.5µM*,?,nt,?
CN(CC(=O)Nc1ccc(N2CCOCC2)cc1)C(=O)c1cc(S(=O)(=O)N(C)C)ccc1Cl,0%,13%,-2%,?,nt,15µM*
C#CCOCCOCCOCCNc1nc(N2CCN(C(=O)CCCCCCCCCCNC(=O)[C@@H](CCC(=O)O)n3cc(CCCCCN)nn3)CC2)nc(N2CCN(C(=O)CCCCCCCCCCNC(=O)[C@H](CCCCN)n3cc(C[C@@H](C)CC)nn3)CC2)n1,-1%,8%,-3%,3.2µM*,nt,5%
c1ccc(CSc2nnc(NC3=NCCCCC3)s2)cc1,4µM*,?,?,0%,15%,17µM*
SMILES,Rab9 promoter act,ELG1 genotox,NPC1 promoter act,ELG1 DNA repair,SMN2 splice up,FLuc counter
CC(=O)CCOC1CCCCO1 (stereo not given),nt,nt,nt,nt,-1%,nt
CC(C)n1ncc2c(C(=O)Nc3ccc(S(C)(=O)=O)cc3)cc(C3CC3)nc21,-2%,-1%,-2%,?,nt,3%
CCOc1cc(-c2noc(CCC(=O)Nc3cccnc3)n2)ccc1OC,18%,4%,16%,21µM*,-7%,0%
O=C(Nc1ccc(F)c(Cl)c1)c1ccc2c(=O)n3c(nc2c1)CCCCC3,1.8µM*,-9%,3.2µM*,?,nt,6.7µM*
Nc1cccc(C(=O)Nc2ccc3nc(-c4cccnc4)[nH]c3c2)c1,0%,0%,-2%,-3%,-2%,?
CCCCn1c(N)c(N(CC(C)C)C(=O)c2ccc(F)c(S(=O)(=O)N3CCOCC3)c2)c(=O)[nH]c1=O,-5%,5%,-1%,12%,nt,2%
CCc1ccc(C(=O)Cc2cc3cccc(OC)c3oc2=O)cc1,?,13%,?,0%,nt,15µM*
CCOc1ccc(C(=O)NCCn2cc(SCC(=O)Nc3cc(C)on3)c3ccccc32)cc1,1%,-4%,0%,?,-23%,12µM*
COc1cc(/C=N/NC(=S)Nc2cccc(C(=O)O)c2)ccc1O,?,1%,?,-7%,10%,4.3µM*
O=C1NC[C@@H](c2ccccc2)OC(=O)[C@@H](Cc2ccc(F)cc2)CC/C=C/C[C@H]1CC(=O)N(CCO)Cc1ccccc1,nt,-5%,nt,13µM*,nt,nt
CN(C)/C=N/C(=S)Nc1ccc(Br)cc1F,4µM*,24%,?,?,28%,19µM*
COc1cc(-c2nnc(SCC(=O)N3CCCc4ccccc43)o2)cc(OC)c1OC,nt,nt,nt,nt,13%,-3%
CCc1ccc2nc(NC(=O)CN3C(=O)NC4(CCCC4)C3=O)sc2c1,nt,0%,nt,?,nt,nt
NS(=O)(=O)c1ccc(NC(=O)c2ccc(S(=O)(=O)N3CCCCCC3)cc2)cc1,nt,0%,nt,-2%,nt,nt
COc1cc(/C=N/N2CCOCC2)ccc1OCc1ccc(Cl)cc1,17%,?,-3%,?,11µM*,11µM*
CCOc1ccc(N(CC(=O)Nc2cccc(Br)c2)S(C)(=O)=O)cc1,3%,2%,4%,-4%,nt,-18%
O=C(O)c1ccc(N/N=C/c2cccc(F)c2)cc1,0.5µM*,?,0.5µM*,?,1µM*,2.4µM*
CCOC(=O)Cc1csc(NC(=O)c2ccc(Br)o2)n1,1%,7%,-2%,10%,-4%,?
COc1cc(N=Nc2cccc(S(N)(=O)=O)c2)c2ccccc2c1N,-3%,?,10%,?,?,19µM*
COc1ccc(-c2nc(-c3cccnc3)no2)cc1OC,?,?,?,?,nt,17µM*
CCc1cc(Cn2nc(-c3ccccc3)cc2C(=O)NCC2CC2)on1,-4%,-3%,-4%,-26%,nt,-1%
CCOC(=O)CSc1nc2ccc(NC(=O)c3ccccc3F)cc2s1,nt,nt,nt,nt,nt,15µM*
COc1cccc(NC(=O)C2=COCCO2)c1,3.2µM*,?,?,?,nt,?
